For experiment [1], the target named is Retinoic acid receptor RXR-alpha (Homo sapiens) (UniProt P19793). As to the kind of experiment: OT_NURR1_NURR1RXRa_1440: Odyssey Thera (OT) 24-hour HEK293T Protein Complementation Assay for Nurr1/retinoid X receptor (RXR) (AID 2283386; active = hit-call score of the fitted dose curve at least 0.9, where 1 is the maximum). The method in brief:
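Steps: fragment-tagged Nurr1 and RXRα expressed in HEK293T; compounds added; after 24 h, complemented reporter quantified by fluorescence intensity; signal increase over DMSO fitted as the single endpoint.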

For experiment [2], the target named is Peroxisome proliferator-activated receptor gamma (Homo sapiens) (UniProt P37231). As to the kind of experiment: OT_PPARg_PPARgSRC1_0480: Odyssey Thera (OT) 8-hour Protein-Complementation Assay for Peroxisome Proliferator-activated Receptor Gamma / SRC-1 Co-activator (AID 2283387; active = hit-call score of the fitted dose curve at least 0.9, where 1 is the maximum;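 also: nuclear to cytoplasmic split Venus YFP fluorescence ratio reporting PPARg SRC-1 interaction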). The method in brief: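 Protein-fragment complementation in HEK293T: Venus YFP halves (residues 1-158, 159-239, mutated to IFP1/IFP2) fused to PPARg/SRC-1. 8 h exposure; N/C ratio at 488 nm; DMSO negative control.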
Chain of Peroxisome proliferator-activated receptor gamma (Homo sapiens) (P37231 whole entry, looked up, the tested form may be a part): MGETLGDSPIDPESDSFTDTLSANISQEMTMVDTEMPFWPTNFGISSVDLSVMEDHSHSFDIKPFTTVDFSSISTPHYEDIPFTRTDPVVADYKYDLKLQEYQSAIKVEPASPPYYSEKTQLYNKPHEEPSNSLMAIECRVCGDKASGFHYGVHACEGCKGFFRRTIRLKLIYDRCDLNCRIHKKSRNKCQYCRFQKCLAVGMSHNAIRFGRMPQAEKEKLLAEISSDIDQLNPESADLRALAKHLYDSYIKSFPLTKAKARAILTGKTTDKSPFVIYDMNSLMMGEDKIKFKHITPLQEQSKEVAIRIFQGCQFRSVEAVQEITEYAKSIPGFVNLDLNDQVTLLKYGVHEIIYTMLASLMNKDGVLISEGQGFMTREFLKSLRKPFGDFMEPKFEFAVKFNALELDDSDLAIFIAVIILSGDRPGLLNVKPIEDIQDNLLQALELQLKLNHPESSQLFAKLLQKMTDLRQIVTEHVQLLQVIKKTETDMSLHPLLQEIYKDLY

Experiment [3] shares this target. In words: OT_PPARg_PPARgSRC1_1440: Odyssey Thera (OT) 24-hour Protein-Complementation Assay for Peroxisome Proliferator-activated Receptor Gamma/ SRC-1 Co-activator (AID 2283388; active = hit-call score of the fitted dose curve at least 0.9, where 1 is the maximum;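 also: nuclear to cytoplasmic ratio of reconstituted Venus YFP fluorescence in fixed imaged cells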). Summed up:
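Readout is the 488 nm N/C fluorescence ratio from fixed, Draq5-stained HEK293T cells after 24 h compound exposure. Cells carried transiently transfected PPARg and SRC-1 fused to Venus fragments, transfected 48 h before treatment.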

Experiment [4] in a line: CEETOX_H295R_11DCORT: CeeTox H295R High-throughput Steroidogenesis Assay for 11-Deoxycortisol (11DCORT) (AID 2283432).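 Also: 11-deoxycortisol secreted into the medium measured by LC-MS/MS.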 Particulars: actives raise or lower the signal. Summed up:
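Adrenal carcinoma line H295R, run per OECD 456 with minor changes, was forskolin-stimulated (10 uM, 48 h) before a 48 h chemical exposure at 0.1% DMSO. Secreted 11-deoxycortisol was quantified by HPLC-MS/MS.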

Experiment [5] in a line: CEETOX_H295R_OHPREG: CeeTox H295R High-throughput Steroidogenesis Assay for OH-Pregnenolone (OHPREG) (AID 2283434). Particulars: actives raise or lower the signal. Summed up:
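Secreted 17alpha-hydroxypregnenolone measured by HPLC-MS/MS after liquid-liquid extraction. Human adrenal H295R cells received 48 h forskolin (10 uM) stimulation before 48 h chemical exposure at 0.1% final DMSO; MTT viability in same wells; bidirectional fit against DMSO.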

Experiment [6] is described as follows: CEETOX_H295R_CORTIC: CeeTox H295R High-throughput Steroidogenesis Assay for Corticosterone (CORTIC) (AID 2283437). Particulars: actives raise or lower the signal. The method in brief: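 Medium corticosterone was quantified by tandem mass spectrometry following 48 hours of chemical exposure (0.1% DMSO) in human H295R cells previously stimulated 48 hours with 10 uM forskolin. Viability checked by MTT; chemicals diluted and retested when viability fell below 70%.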

Experiment [7] in a line: CEETOX_H295R_PROG: CeeTox H295R High-throughput Steroidogenesis Assay for Progesterone (PROG) (AID 2283442).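 As to AC50: human H295R adrenal cells primed with 10 µM forskolin before dosing.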 Particulars: actives raise or lower the signal. The method in brief:
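Progesterone secreted by human H295R cells was measured by LC-MS/MS following 48 h chemical exposure at 0.1% DMSO, preceded by 48 h forskolin (10 uM) stimulation. Same-well MTT viability; cytotoxic concentrations diluted 10- or 100-fold and retested.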

Read-out in experiment [8]: Tumor necrosis factor receptor superfamily member 6 (Homo sapiens) (UniProt P25445)
As to the kind of experiment: LTEA_HepaRG_FAS: Life Technologies and Expression Analysis (LTEA) Assay for Fas cell surface death receptor (FAS) using HepaRG (AID 2283447). Particulars: mRNA level, 48 h; actives raise or lower the signal. The method in brief: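 FAS transcript level was measured by TaqMan qRT-PCR against three housekeeping genes after 48 h chemical exposure. Cells were HepaRG, 0.5% DMSO vehicle, with a top concentration of 100 uM and half-log dilutions over eight points, in duplicate.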

Read-out in experiment [9]: Fatty acid synthase (Homo sapiens) (UniProt P49327)
As to the kind of experiment: LTEA_HepaRG_FASN: Life Technologies and Expression Analysis (LTEA) Assay for Fatty Acid Synthase (FASN) using HepaRG (AID 2283448).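 As to AC50: differentiated human HepaRG liver cells in serum-free induction medium.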 Particulars: mRNA level, 48 h; actives raise or lower the signal. The method in brief:
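Cells were plated, cultured 48 h, switched to serum-free induction medium, then dosed in duplicate (max 100 uM, half-log dilutions, 0.5% DMSO) for 48 h. RNA was then isolated and FASN quantified by qRT-PCR.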

Read-out in experiment [10]: Cyclin D2 (CCND2), CCND2 (gene 894)
In words: LTEA_HepaRG_CCND2: Life Technologies and Expression Analysis (LTEA) Assay for Cyclin D2 (CCND2) using HepaRG (AID 2283449). The following applies: mRNA level, 48 h; actives raise or lower the signal. Summed up: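 CCND2 transcript levels, quantified by qRT-PCR and normalised to three housekeeping genes, were fitted bidirectionally against 0.5% DMSO. HepaRG cultures were dosed 48 h in duplicate with an 8-point half-log series up to 100 uM.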

Read-out in experiment [11]: Cyclin D1 (CCND1), CCND1 (gene 595)
In words: LTEA_HepaRG_CCND1: Life Technologies and Expression Analysis (LTEA) Assay for Cyclin D1 (CCND1) using HepaRG (AID 2283451).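 As to AC50: differentiated human HepaRG liver cells in serum-free induction medium; TaqMan qRT-PCR transcript level normalised to ACTB GAPDH and POLR2A housekeeping genes.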 Particulars: mRNA level, 48 h; actives raise or lower the signal. The method in brief: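 Expression of CCND1 was quantified by qRT-PCR on Fluidigm arrays using ACTB, GAPDH and POLR2A as reference genes. HepaRG cultures, plated 48 h beforehand, were dosed for 48 h at up to 100 uM (half-log, 8 points) in 0.5% DMSO.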

Read-out in experiment [12]: catalase (CAT), CAT (gene 847)
As to the kind of experiment: LTEA_HepaRG_CAT: Life Technologies and Expression Analysis (LTEA) Assay for catalase (CAT) using HepaRG (AID 2283452).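 As to AC50: TaqMan qRT-PCR signal normalized to ACTB GAPDH and POLR2A housekeeping genes.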 The following applies: mRNA level, 48 h; actives raise or lower the signal. Summed up: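 Expression of CAT was quantified by TaqMan qRT-PCR with ACTB/GAPDH/POLR2A normalization after 48 h chemical exposure of HepaRG. Eight-point half-log series, top 100 uM, in 0.5% DMSO; gain or loss fitted against vehicle.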

Read-out in experiment [13]: flavin-containing dimethylaniline monooxygenases 3 (FMO3), FMO3 (gene 2328)
In words: LTEA_HepaRG_FMO3: Life Technologies and Expression Analysis (LTEA) Assay for flavin-containing dimethylaniline monooxygenases 3 (FMO3) using HepaRG (AID 2283453).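 As to AC50: differentiated human HepaRG liver cells in serum-free induction medium; FMO3 transcript by TaqMan qRT-PCR normalized to ACTB GAPDH and POLR2A.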 The following applies: mRNA level, 48 h; actives raise or lower the signal. Summed up:
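FMO3 transcript quantified by TaqMan qRT-PCR against three housekeeping genes after 48 h chemical exposure of HepaRG cells. Eight-point half-log series, top 100 uM, 0.5% DMSO vehicle; phenobarbital 1mM induction control; up- or down-regulation fitted.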

Read-out in experiment [14]: Cytochrome P450 (CYP1A1), CYP1A1 (gene 1543)
As to the kind of experiment: LTEA_HepaRG_CYP1A1: Life Technologies and Expression Analysis (LTEA) Assay for Cytochrome P450 (CYP1A1) using HepaRG (AID 2283454). The following applies: mRNA level, 48 h; actives raise or lower the signal. Summed up:
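CYP1A1 transcript levels measured by Fluidigm qRT-PCR against three housekeeping genes, 48 h after chemical dosing of human HepaRG cells (highest concentration 100 uM, half-log steps, 0.5% DMSO vehicle). Gain or loss of signal fitted relative to DMSO.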

Read-out in experiment [15]: Cyclin Dependent Kinase Inhibitor 1A (CDKN1A), CDKN1A (gene 1026)
In words: LTEA_HepaRG_CDKN1A: Life Technologies and Expression Analysis (LTEA) Assay for Cyclin Dependent Kinase Inhibitor 1A (CDKN1A) using HepaRG (AID 2283450). The following applies: mRNA level, 48 h; actives raise or lower the signal. The method in brief: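 Expression quantified by Fluidigm qRT-PCR with ACTB, GAPDH and POLR2A normalization, fitted bidirectionally against 0.5% DMSO. Cells: HepaRG, plated 48 h then treated 48 h in serum-free induction medium, top concentration 100 uM with half-log dilutions.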

Experiment [16] is described as follows: CEETOX_H295R_ANDR: CeeTox H295R High-throughput Steroidogenesis Assay for Androstenedione (ANDR) (AID 2283436). The following applies: actives raise or lower the signal. The method in brief:
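Medium from 48 h chemical-treated H295R adrenal cells was extracted with MTBE and androstenedione measured by LC-MS/MS. Activity was fit in both directions relative to DMSO. Cytotoxic concentrations were re-tested after dilution until MTT viability reached ≥70%.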

Experiment [17] in a line: CEETOX_H295R_CORTISOL: CeeTox H295R High-throughput Steroidogenesis Assay for Cortisol (AID 2283438). Particulars: actives raise or lower the signal. The method in brief:
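Cortisol synthesis by H295R cells is measured 48 h after chemical dosing, following a 48 h stimulation with 10 uM forskolin. Hormone is extracted and quantified by HPLC-MS/MS, and activity is fitted bidirectionally against the DMSO control.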

Experiment [18] in a line: CEETOX_H295R_DOC: CeeTox H295R High-throughput Steroidogenesis Assay for DOC (AID 2283439). The following applies: actives raise or lower the signal. Summed up: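 Steps: seed H295R, adhere overnight; 10 uM forskolin 48 h; replace with chemical medium (0.1% DMSO) 48 h; collect medium, MTBE extraction, HPLC-MS/MS for DOC. Viability then checked by MTT; cytotoxic chemicals diluted until viability ≥70%.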

The nature of experiment [19]: CEETOX_H295R_ESTRADIOL: CeeTox H295R High-throughput Steroidogenesis Assay for Estradiol (AID 2283440).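 Also: estradiol secreted into medium quantified by LC-MS/MS after dansyl derivatisation.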 Particulars: actives raise or lower the signal. The method in brief: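 Estradiol in spent medium measured by LC-MS/MS after dansyl chloride derivatisation. Forskolin-primed (10 uM, 48 h) human adrenal H295R cells received test chemical 48 h at 0.1% DMSO; concentrations lowered until MTT viability >/=70%.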

A short description of experiment [20]: CEETOX_H295R_ESTRONE: CeeTox H295R High-throughput Steroidogenesis Assay for Estrone (AID 2283441). Particulars: actives raise or lower the signal. Summed up:
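Estrone secreted into medium quantified by LC-MS/MS after dansyl chloride derivatization, following 48 h chemical exposure (0.1% DMSO final) of forskolin-prestimulated (10 uM, 48 h) H295R cells; gain or loss fitted against DMSO; MTT viability in same wells.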

This is an account of results in PubChem BioAssay (EPA / NIEHS).

A word on the AC50: it is the midpoint of the concentration-response curve, whichever way the signal moves.

“And” between values parts separate entries of the source, which are not always exact repeats. Equal values may be shown once. Records with an inconclusive call do not appear. The source holds several records for some structures; these can differ, active in one and inactive in another. The source made the active and inactive calls. The calls were made as follows, unless noted: active = hit-call score of the fitted dose curve at least 0.9, where 1 is the maximum; inactive = score below 0.9.

Chain of Retinoic acid receptor RXR-alpha (Homo sapiens) (P19793 whole entry, looked up, the tested form may be a part): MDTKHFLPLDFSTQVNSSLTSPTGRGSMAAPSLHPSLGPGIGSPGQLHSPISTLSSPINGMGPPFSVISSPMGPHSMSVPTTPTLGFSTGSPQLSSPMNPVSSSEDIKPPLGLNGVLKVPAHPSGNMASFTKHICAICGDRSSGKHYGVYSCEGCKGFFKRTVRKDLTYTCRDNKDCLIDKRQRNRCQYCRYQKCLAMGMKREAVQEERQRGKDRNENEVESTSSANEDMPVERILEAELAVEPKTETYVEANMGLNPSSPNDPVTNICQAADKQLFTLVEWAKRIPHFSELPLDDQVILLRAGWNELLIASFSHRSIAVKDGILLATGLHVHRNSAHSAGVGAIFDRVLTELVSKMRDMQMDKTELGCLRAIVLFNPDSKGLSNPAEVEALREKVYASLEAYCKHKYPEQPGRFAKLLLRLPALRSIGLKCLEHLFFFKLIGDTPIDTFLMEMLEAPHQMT
Chain of Fatty acid synthase (Homo sapiens) (P49327 whole entry, looked up): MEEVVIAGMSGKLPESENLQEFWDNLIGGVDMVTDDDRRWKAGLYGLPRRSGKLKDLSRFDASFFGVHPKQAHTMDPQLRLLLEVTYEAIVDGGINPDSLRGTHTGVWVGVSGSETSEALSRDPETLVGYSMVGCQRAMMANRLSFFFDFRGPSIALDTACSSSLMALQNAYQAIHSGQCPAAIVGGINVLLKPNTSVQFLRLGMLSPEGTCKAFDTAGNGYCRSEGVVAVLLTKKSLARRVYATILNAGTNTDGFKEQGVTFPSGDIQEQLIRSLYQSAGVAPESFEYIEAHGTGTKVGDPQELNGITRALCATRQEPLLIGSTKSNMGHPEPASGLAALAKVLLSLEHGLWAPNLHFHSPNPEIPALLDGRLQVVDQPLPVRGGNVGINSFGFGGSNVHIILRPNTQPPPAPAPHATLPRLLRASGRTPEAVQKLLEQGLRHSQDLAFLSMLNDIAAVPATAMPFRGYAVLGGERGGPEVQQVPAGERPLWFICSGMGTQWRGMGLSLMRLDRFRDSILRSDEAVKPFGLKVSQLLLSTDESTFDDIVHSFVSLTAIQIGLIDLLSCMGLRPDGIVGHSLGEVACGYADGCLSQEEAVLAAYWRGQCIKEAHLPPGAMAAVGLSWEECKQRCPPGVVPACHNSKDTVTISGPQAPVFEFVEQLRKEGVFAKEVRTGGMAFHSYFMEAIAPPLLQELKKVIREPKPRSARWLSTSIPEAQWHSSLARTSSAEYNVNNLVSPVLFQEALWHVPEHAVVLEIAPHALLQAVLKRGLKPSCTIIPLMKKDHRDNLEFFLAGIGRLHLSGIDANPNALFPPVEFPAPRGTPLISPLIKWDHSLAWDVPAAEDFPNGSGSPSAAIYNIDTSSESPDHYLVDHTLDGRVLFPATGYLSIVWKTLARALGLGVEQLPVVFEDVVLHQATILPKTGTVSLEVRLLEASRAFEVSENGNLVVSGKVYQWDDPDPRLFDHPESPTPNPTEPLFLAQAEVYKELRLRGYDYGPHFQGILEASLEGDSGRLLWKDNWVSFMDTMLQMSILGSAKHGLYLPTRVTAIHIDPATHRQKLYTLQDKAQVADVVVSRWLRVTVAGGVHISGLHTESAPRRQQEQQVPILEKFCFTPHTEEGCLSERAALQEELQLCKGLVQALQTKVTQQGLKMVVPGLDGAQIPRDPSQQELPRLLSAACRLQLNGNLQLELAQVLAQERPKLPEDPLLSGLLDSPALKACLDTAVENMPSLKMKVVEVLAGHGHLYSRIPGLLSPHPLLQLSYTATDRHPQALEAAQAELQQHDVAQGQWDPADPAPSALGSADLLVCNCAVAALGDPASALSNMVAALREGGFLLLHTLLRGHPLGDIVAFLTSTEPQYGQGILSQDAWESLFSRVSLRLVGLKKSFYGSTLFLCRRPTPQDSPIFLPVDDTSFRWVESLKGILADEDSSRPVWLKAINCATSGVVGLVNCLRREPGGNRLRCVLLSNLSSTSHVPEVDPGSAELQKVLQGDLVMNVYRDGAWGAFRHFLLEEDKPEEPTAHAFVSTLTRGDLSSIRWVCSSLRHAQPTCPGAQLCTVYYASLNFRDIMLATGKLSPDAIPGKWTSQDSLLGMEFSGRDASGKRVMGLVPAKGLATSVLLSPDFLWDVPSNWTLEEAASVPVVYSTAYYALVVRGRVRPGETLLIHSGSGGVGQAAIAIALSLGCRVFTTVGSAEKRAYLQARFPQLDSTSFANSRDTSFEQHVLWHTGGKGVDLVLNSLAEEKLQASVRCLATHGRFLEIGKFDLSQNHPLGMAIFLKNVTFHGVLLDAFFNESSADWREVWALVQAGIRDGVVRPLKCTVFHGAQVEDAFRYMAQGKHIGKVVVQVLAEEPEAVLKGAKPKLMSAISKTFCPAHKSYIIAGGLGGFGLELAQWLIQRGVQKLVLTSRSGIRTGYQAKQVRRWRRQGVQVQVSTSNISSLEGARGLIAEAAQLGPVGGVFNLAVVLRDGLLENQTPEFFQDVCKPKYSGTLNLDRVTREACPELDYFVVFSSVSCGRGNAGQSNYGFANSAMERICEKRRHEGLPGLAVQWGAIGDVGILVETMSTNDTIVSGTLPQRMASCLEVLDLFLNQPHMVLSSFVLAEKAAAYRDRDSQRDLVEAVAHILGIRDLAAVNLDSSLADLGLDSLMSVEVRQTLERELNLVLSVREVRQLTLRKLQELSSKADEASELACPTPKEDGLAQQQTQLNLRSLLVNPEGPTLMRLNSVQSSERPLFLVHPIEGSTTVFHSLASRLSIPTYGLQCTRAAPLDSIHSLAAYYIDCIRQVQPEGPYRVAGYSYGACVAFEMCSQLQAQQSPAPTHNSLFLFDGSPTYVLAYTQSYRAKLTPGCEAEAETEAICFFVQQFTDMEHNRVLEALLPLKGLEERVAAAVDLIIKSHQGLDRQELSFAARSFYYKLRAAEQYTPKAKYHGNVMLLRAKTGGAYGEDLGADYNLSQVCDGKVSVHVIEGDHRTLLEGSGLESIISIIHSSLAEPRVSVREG

With `c1ccc2c(c1)ccc1ccccc12`, the compound was called inactive in [1], in [2], in experiment [3], in experiment [6], in experiment [7] and in [8]. Further, the compound was called inactive in [9], in [10], in experiment [11], in experiment [12] and in experiment [13]. In addition, the AC50 in experiment [4] was 55.9 µM (active); in experiment [5], 27.2 µM (active); in experiment [14], 50 µM (active).

Consider `Cc1cc(C)c(O)c(C)c1`, for which the result in experiment [1], in [2], in experiment [3], in [8], in [9] and in [10] was inactive. For the same compound, the result in [15], in [11] and in [13] was inactive. For the same compound, the half-maximal activity concentration (AC50) in experiment [14] is 50 µM (active).

Consider `O=c1c(-c2ccc(O)cc2)coc2cc(O)ccc12`, for which the AC50 in [1] was 14.4 µM (active) and 27 µM (active); in experiment [4], 9.01 µM (active); in [5], 4.47 µM (active); in [16], 15.2 µM (active); in experiment [6] it was 1.22 µM (active); in experiment [17], 8.88 µM (active). For the same compound, the concentration at half-maximal activity (AC50) was 3.19 µM (active) in experiment [18] and 4.62 µM (active) in experiment [7]. Further, the outcome in experiment [1], in [2], in experiment [3], in experiment [19], in [20] and in experiment [8] was inactive. Further, the call in experiment [9], in [10], in experiment [15], in experiment [11], in [12] and in [13] was inactive. The result in experiment [14] was inactive.

Take `NC(=O)N1C(=O)C(C(=O)c2cc(Cl)cs2)c2cc(F)c(Cl)cc21` (stereo not drawn): the concentration at half-maximal activity (AC50) was 32.9 µM (active) in experiment [1]; 28.7 µM (active) in [10]; 13.1 µM (active) in experiment [11]; 25.1 µM (active) in [12]; 20 µM (active) in experiment [13]; 3.31 µM (active) in [14]. In addition, the compound was called inactive in experiment [1], in experiment [2], in experiment [3], in experiment [8] and in [9].

Turning to `CCCCCCCCCCCCN1CCCC1=O`, the results for the AC50 in experiment [1] and in [14] were 11.7 µM (active) and 68.2 µM (active), respectively. Further, the call in [2], in experiment [3], in experiment [8], in [9], in experiment [10] and in experiment [15] was inactive. For the same compound, the call in experiment [11] and in [13] was inactive.

As for `Nc1cccc2c(N)cccc12`, the result in [1], in [2], in experiment [3], in experiment [5], in [16] and in experiment [6] was inactive. Moreover, the outcome in [19], in experiment [20], in [8], in experiment [11] and in experiment [13] was inactive. In addition, the concentration at half-maximal activity (AC50) in experiment [4] was 5 µM (active); in [17], 5 µM (active); in experiment [18], 2.73 µM (active); in [7], 2.44 µM (active); in experiment [9] it was 18.3 µM (active); in experiment [14] it was 9 µM (active).
